Assay outcomes from PubChem.
Only some compounds are listed: those with a hit (about 8.3% of all), similar ones and a draw of the others.
FMDV inh = High Throughput Screening for Foot and Mouth Disease Virus Antivirals. FMDV antiviral cell-based qHTS. Potency, µM (highest dose often 57.9 µM), without a hit: top-dose activity change, negative = inhibition, usual class: inhibitors. 1.2% of 410,000 active; calls by dose curve; tested in HEK293T cells; note: read-out not given here; potency is the fitted concentration of half-maximal effect; nearly all actives have a fitted effect of over 45% in size
MARV entry inh = qHTS for inhibitors of binding or entry into cells for Marburg Virus; Marburg virus pseudotyped entry inhibition, cell reporter; 1.8% of 300,000 active; Potency, µM (top dose mostly 37.8 µM), for inactives: at the highest dose activity change, negative = inhibition, actives largely listed as inhibitors; calls by dose curve; tested in HEK293 cells; note: potency is the fitted concentration of half-maximal effect
Giardia FBPA inh-1 = qHTS Assay for Inhibitors of Fructose-1,6-bisphosphate Aldolase from Giardia Lamblia. A8B2U2. purified Giardia FBPA. Potency, µM (titrated, usually from 59.6 µM), for the others: top-dose activity, negative = inhibition, usual class: inhibitors. 0.71% of 290,000 active. AID 2451, 2010; note: potency is the fitted concentration of half-maximal effect; nearly all actives have a fitted effect of over 55% in size
Target sequence (A8B2U2 whole entry, looked up): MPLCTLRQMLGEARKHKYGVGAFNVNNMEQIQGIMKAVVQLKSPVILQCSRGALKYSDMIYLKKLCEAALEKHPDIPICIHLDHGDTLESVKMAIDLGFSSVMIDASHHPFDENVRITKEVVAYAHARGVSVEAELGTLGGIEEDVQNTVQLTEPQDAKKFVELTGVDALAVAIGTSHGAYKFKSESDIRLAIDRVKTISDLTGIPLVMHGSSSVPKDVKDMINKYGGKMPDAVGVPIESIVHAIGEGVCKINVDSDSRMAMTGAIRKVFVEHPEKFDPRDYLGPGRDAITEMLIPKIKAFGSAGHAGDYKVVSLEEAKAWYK
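40 nM FBPA preincubated 10 min at RT with compound (up to 57.5 uM final), then substrate plus GAPDH/TPI/NAD/arsenate coupling and diaphorase/resazurin added. Fluorescence read after 20 min at RT, 525/598 nm.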
LASV entry inh = qHTS for Inhibitors of binding or entry into cells for Lassa Virus; Lassa virus pseudotype entry inhibition, cell reporter; Potency, µM (titrated, usually from 37.9 µM), inactives show at the highest dose activity change, negative = inhibition, most hits filed as inhibitors; 1.2% of 300,000 active; AID 540256, 2011; calls by dose curve; tested in HEK293 cells; note: potency is the fitted concentration of half-maximal effect; nearly all actives have a fitted effect of over 50% in size
HCMV antiviral = qHTS Assay for inhibitors of the human cytomegalovirus (HCMV) | 4.5% of 410,000 active | HFF cells, HCMV-luciferase reporter, 72 h; active compounds read low | AID 1259415, 2018 | activity change, negative = inhibition, % at 57.5 µM; in the data active = activity change below about -60%; inconclusive = no clear call, values can overlap the other calls; inactive = above about -39%
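Cell-based, HFFs, 1000 cells/well, 16 h 37C; cpds in DMSO + HCMV-luc, MOI 1 PFU/cell; 72 h 37C; OneGlo luminescence after 5 min RT; norm. to buffer vs Salinomycin 10uM.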
HCV inh = qHTS Assay for Inhibitors of Hepatitis C Virus (HCV). Huh7.5.1 HCVcc-Cre infection, luciferase reporter, 44 h. Potency, µM (series often up to 41.8 µM), for inactives: at the top dose activity change, negative = inhibition, usual class: inhibitors. 3.4% of 340,000 active; note: potency is the fitted concentration of half-maximal effect
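Whole-lifecycle infectious HCVcc-Cre system; cells 1,000/well, compound then virus (~0.5 moi) added 4 h after plating, 44 h culture. Luciferase read 15 sec following 15 min substrate incubation, room temp.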
Giardia growth = qHTS Assay for Inhibitors of Fructose-1,6-bisphosphate Aldolase from Giardia Lamblia: Giardia lamblia growth inhibition; 5% of 1,500 active; shares compounds with Giardia FBPA inh-1; Giardia lamblia trophozoite growth inhibition; Potency, µM (titrated, usually from 57.5 µM), inactives show top-dose activity change, negative = inhibition, hits mostly inhibitors;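 note: potency is the fitted concentration of half-maximal effect; trophozoites exposed to compound for 48 h at 37 °C; nearly all actives have a fitted effect of over 70% in size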
Mammalian tox = qHTS Assay for Inhibitors of Fructose-1,6-bisphosphate Aldolase from Giardia Lamblia: Mammalian cellular toxicity | AID 2786, 2010 | 4% of 1,500 active | shares compounds with Giardia FBPA inh-1 | mammalian cell viability counter-screen, qHTS | Potency, µM (top dose mostly 57.5 µM), for inactives: top-dose viability change, negative = toxicity, actives largely listed as inhibitors;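 note: Chinese hamster ovary cells used as mammalian cytotoxicity surrogate; viability measured as cellular ATP by luminescence; potency is the fitted concentration of half-maximal effect; compound exposure lasted 48 h before reading; nearly all actives have a fitted effect of over 60% in size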
Giardia FBPA inh-2 = qHTS Assay for Inhibitors of Fructose-1,6-bisphosphate Aldolase from Giardia Lamblia: Primary screen confirmation; Potency, µM (doses to about 57.5 µM), without a hit: at the highest dose activity change, negative = inhibition, most hits filed as inhibitors; purified Giardia aldolase enzyme activity, qHTS; shares compounds with Giardia FBPA inh-1; 5% of 1,500 active; AID 2787, 2010; note: potency is the fitted concentration of half-maximal effect; nearly all actives have a fitted effect of over 45% in size
Rabbit FBPA inh = qHTS Assay for Inhibitors of Fructose-1,6-bisphosphate Aldolase from Giardia Lamblia: Rabbit FBPA Selectivity | shares compounds with Giardia FBPA inh-1 | Potency, µM (doses to about 57.5 µM), for inactives: top-dose activity, negative = inhibition, usual class: inhibitors | 4% of 1,500 active | Rabbit muscle FBPA enzyme inhibition, selectivity counter-screen; note: potency is the fitted concentration of half-maximal effect; nearly all actives have a fitted effect of over 60% in size
GAPDH coupling = qHTS Assay for Inhibitors of Fructose-1,6-bisphosphate Aldolase from Giardia Lamblia: Coupling assay counterscreen confirmation | shares compounds with Giardia FBPA inh-1 | Potency, µM (doses to about 57.5 µM), without a hit: at the top dose activity change, negative = inhibition, hits mostly inhibitors | GAPDH coupling enzyme counterscreen, biochemical, qHTS | 6% of 1,500 active; note: potency is the fitted concentration of half-maximal effect; nearly all actives have a fitted effect of over 55% in size
Numbers without * were called inactive; ? = inconclusive; nt = no result given; [ ] = another dose, or the depositor's remark. Unless noted, calls come from the whole dose curve; as a rule, active = well fitted curve in the direction sought with a large enough effect; inconclusive = small, poorly fitted or top-dose-only effect, or another doubt; inactive = no such curve, though single readings can be large; an effect the other way counts as inactive or inconclusive. % is set by controls: 0 for no effect and ±100 for the full control effect.

SMILES | FMDV inh | MARV entry inh | Giardia FBPA inh-1 | LASV entry inh | HCMV antiviral | HCV inh | Giardia growth | Mammalian tox | Giardia FBPA inh-2 | Rabbit FBPA inh | GAPDH coupling
CCCCCN(CCCCC)C(=O)[C@H](CCC(=O)O)NC(=O)c1ccc(Cl)c(Cl)c1 | nt | 7.3% | 7.0%[21.7 µM] | nt | nt | nt | nt | nt | nt | nt | nt
CN(c1ccccc1)S(=O)(=O)c1ccc(C(=O)Nc2nnc(C3CC3)o2)cc1 | -2.2% | nt | 4.46µM* | nt | -28.7 | 10.6% | -13.7%[38.3 µM] | ? | -4.3% | 7.0% | -6.4%
Cc1cc([N+](=O)[O-])c(C)cc1-c1ccc(/C=N/n2cnnc2)o1 | -10.9% | 12.3%[46.1 µM] | 1.3% | 15.8%[46.1 µM] | 16.2 | -10.9% | nt | nt | nt | nt | nt
Nn1c(SCC(=O)Nc2ccc3c(c2)OCCO3)nncc1=O | 15.1% | ? | 25.1µM* | 19.8%[46.1 µM] | -12.8 | 8.7% | 20.9% | 17.7% | -6.6% | 1.7% | 14.6%
O=C(Nc1ccc2nc(-c3cccs3)[nH]c2c1)c1ccco1 | 12.7% | 5.7% | -16.4% | 28.2% | ? | ? | nt | nt | nt | nt | nt
CCC1C(=O)CC2CCN3C(=O)CCC1C23 (centres undefined) | nt | nt | 4.2% | nt | nt | nt | nt | nt | nt | nt | nt
CC1CN(CCOCCOc2ccccc2-c2ccccc2)CC(C)O1 (centres undefined) | -8.0% | nt | 11.2µM* | nt | 6.1 | -12.9% | -8.4%[10.4 µM] | -1.4% | 1.3% | 1.0% | 10.4%
Cc1ccc(C)c(OCCOCCN2CC(C)OC(C)C2)c1C (centres undefined) | 3.1% | -26.1% | 17.7µM* | -19.9% | 52.0 | 14.5% | -2.0%[10.4 µM] | -1.3% | 6.0% | 4.7% | 0.1%
COc1cc(/C=C2\SC(c3ccc(C)cc3)=NC2=O)ccc1O | nt | 9.1% | 17.7µM* | ? | -6.1 | ? | 26.3% | -3.2% | ? | -29.7% | -1.4%
COc1cc(OC)c(C(=O)NCc2nc(-c3ccccc3)no2)cc1OC | -25.5% | ? | nt | ? | ? | nt | nt | nt | nt | nt | nt
OCC1CCCC(n2cnc3c(=S)nc[nH]c32)O1 (centres undefined) | -10.8% | 13.0%[46.1 µM] | 3.97µM* | ? | ? | 5.3% | 7.9%[38.3 µM] | 16.9% | -2.8% | -0.9% | ?
Fc1ccc(NC(=S)NN=Cc2ccccc2Cl)cc1 | 5.3% | ? | nt | -10.3%[46.1 µM] | -16.4 | -27.5% | nt | nt | nt | nt | nt
Cc1ccc(NC(=S)N(CCN(C)C)Cc2cccs2)c(C)c1 | 7.3% | 7.3%[46.1 µM] | 14.1µM* | 6.2% | ? | -10.3% | -5.4%[10.4 µM] | -2.5% | -5.8% | 4.1% | 4.3%
O=C(CNC1CC1)Nc1cc(C(F)(F)F)ccc1Cl | -20.7% | nt | 7.92µM* | nt | ? | 7.4% | ? | -11.6% | -1.5% | 4.1% | 4.6%
Cc1ccccc1-c1nc(CS(=O)(=O)CC(=O)NCCCc2ccccc2)c(C)o1 | -23.3% | -2.0%[46.1 µM] | nt | 10.2%[46.1 µM] | -20.9 | nt | nt | nt | nt | nt | nt
